Assay [1] can be described thus: Viability qHTS for spleen associated tyrosine kinase inhibitor (SYKi) naive MV4-11 cells (AID 1963823). Further: nearly all actives have a fitted effect of over 40% in size. The essentials: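 SYKi-naive MV4-11 AML cells, 500 per well, were exposed to library compounds for 72 hr at 37 C, 5% CO2. Viability was then read by CellTiter-Glo luminescence after 10 min at room temperature.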
The nature of assay [2]: Viability qHTS for spleen associated tyrosine kinase inhibitor (SYKi) drug resistant MV4-11 cells (AID 1963824). Further: nearly all actives have a fitted effect of over 35% in size. The gist of the method: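 CellTiter-Glo luminescence, read 10 min after reagent addition, reports viability after a 72 hr compound exposure. Cells are an MV4-11 line made resistant to SYK inhibition, seeded at 500 per well onto compound-containing plates.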
On the technique in general: Quantitative high-throughput screening tests each substance at several concentrations.

The structures appear in SMILES notation. Inconclusive results are not listed. Values without a mark were called inactive. Activity calls are given as the source filed them. The call rests on the fitted dose curve; in most records, active means well fitted cell-killing curve with a large enough effect; inconclusive means small, poorly fitted or top-dose-only effect, or effect the other way; inactive means no such curve, though single readings can be large or run the other way.
Potency means the concentration at half of the fitted maximal effect.

For `OCC(CO[C@@H]1O[C@H](CO)[C@@H](O)[C@H](O)[C@H]1O)c1ccc2c(c1)OCO2` (stereo partly specified), the Potency result in assay [1] and in assay [2] was “inactive” in each case.

For `COc1cc(C2CC(=O)Nc3c2cc(Br)c2ccccc32)cc(OC)c1OC` (stereo unspecified), the Potency result in assay [1] and in assay [2] was “inactive” in each case.

`C=CC(=O)N1CCC(C2CCNc3c(C(N)=O)c(-c4ccc(Oc5ccccc5)cc4)nn32)CC1` (stereo unspecified): the Potency in assay [1] was 7.42 µM (active); in assay [2], 11.8 µM (active).

On to `CC1(C)C(=O)CCC2(C)C1C(O)C=C1COC(=O)C12O` (stereo unspecified), for which the Potency result in assay [1] and in assay [2] was “inactive” throughout.

`C=C(C(=O)OC[C@H]1O[C@@H](OC(=O)/C=C/c2ccccc2)[C@H](O)[C@@H](O)[C@@H]1O)C(O)CO` (stereo partly specified): the Potency is 7.96 µM (active) in assay [1] and 11.2 µM (active) in assay [2].

In the case of `C[C@@H]1CC[C@]2(C(=O)O[C@@H]3O[C@H](CO)[C@@H](O)[C@H](O)[C@H]3O)CC[C@]3(C)C(=CCC4[C@@]5(C)C[C@@H](O)[C@H](O)[C@@](C)(C(=O)O[C@H]6[C@H](O)C[C@@]7(C)C(CC[C@]8(C)C7CC=C7[C@H]9[C@](C(=O)O[C@@H]%10O[C@H](CO)[C@@H](O)[C@H](O)[C@H]%10O)(CC[C@@H](C)[C@@]9(C)O)CC[C@]78C)[C@@]6(CO)C(=O)O)C5CC[C@]43C)[C@@H]2[C@]1(C)O` (stereo partly specified), in assay [1], the viability (% of control) was 65.2% [at 9.25 µM]. Moreover, the viability, % of control in assay [2] was 103% [at 9.25 µM].

`COC(=O)C1=COC(O[C@@H]2O[C@H](COC(=O)/C=C/c3ccc(O)cc3)[C@@H](O)[C@H](O)[C@H]2O)C2C(CO)=CCC12` (stereo partly specified): the Potency entry in assay [1] and in assay [2] was “inactive” throughout.

Take `COC(=O)CC1(O)C(=O)Nc2ccccc21` (stereo unspecified): the Potency result in assay [1] and in assay [2] was “inactive” each time.

For the origin of these results see PubChem BioAssay (NCATS).
